Pf growth 96h: Primary qHTS for delayed death inhibitors of the malarial parasite plastid, 96 hour incubation. Potency, µM (series often up to 28.7 µM), actives largely listed as inhibitors. P. falciparum luciferase reporter growth, 96 h. 6.9% of 320,000 active. AID 504834, 2011
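Readout is luminescence from an integrated firefly luciferase in P. falciparum. Red cells, 2% hematocrit and 0.05% parasitemia final, were cultured with compound through two parasite generations (96 hours) at 37 C, 5% CO2.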
Sm TGR block: qHTS Assay for the Inhibitors of Schistosoma Mansoni Peroxiredoxins; Schistosoma mansoni thioredoxin glutathione reductase (TGR), Q962Y6; purified TGR, DTNB reduction, TNB absorbance 405 nm; Potency, µM (titrated, usually from 114 µM), usual class: inhibitors; 3% of 360,000 active; AID 485364, 2010; also: nearly all actives have a fitted effect of over 60% in size
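Kinetic colorimetric format: TGR-catalysed, NADPH-driven DTNB reduction monitored via TNB absorbance. Enzyme dispensed at 20 nM; compound exposure 15 min at room temperature before reaction start.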
NS1 inh: qHTS Assay for Inhibitors of Influenza NS1 Protein Function | Potency, µM (doses to about 46.1 µM) | 0.4% of 270,000 active; calls by dose curve; also: actives are rising curves; nearly all actives have a fitted effect of over 50% in size
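S. cerevisiae expressing influenza A NS1, grown in glucose, washed, then diluted 1:100 into pH 6.0 -URA galactose medium with 23 nl compound. Growth recovery read as OD600; NS1-free strain serves as control.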
Pf growth 48h: Primary qHTS for delayed death inhibitors of the malarial parasite plastid, 48 hour incubation. AID 504832, 2011. P. falciparum luciferase growth in erythrocytes, 48 h. 5.9% of 310,000 active. Potency, µM (highest dose often 28.7 µM), most hits filed as inhibitors
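Parasite viability was followed by luminescence of a genomically integrated firefly luciferase. Cultures held 0.1% parasitemia at 2% hematocrit (final), incubated under 5% CO2 at 37 C.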
AMA1 RON2 block: qHTS for Inhibitors of AMA1-RON; Towards Development of Antimalarial Drug Lead: Primary Screen; Plasmodium falciparum AMA1 (3D7) - RON2 peptide interaction; AlphaScreen AMA1-biotinylated RON2 peptide binding; Potency, µM (titrated, usually from 58.2 µM), hits mostly inhibitors; 0.2% of 360,000 active; also: nearly all actives have a fitted effect of over 45% in size
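AMA1 (3D7) with his tag at 25 nM final met compounds first, then biotinylated RON2 peptide at 25 nM; detection used donor plus acceptor beads, 10 µg/mL apiece, read by AlphaScreen after 30 min at room temperature.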
Each line names hits and unclear results; the compound was inactive in the other large screens; ! = not active in a repeat. The list is not random: actives were taken first. Their share in the collection is about 11%. Unless noted, calls follow the shape of the dose curve; as a rule, active = well fitted curve in the direction sought with a large enough effect; inconclusive = small, poorly fitted or top-dose-only effect, or another doubt; inactive = no such curve, though single readings can be large; an effect the other way counts as inactive or inconclusive.

CC1(C)CC(N=Cc2c(O)n(Cc3ccc4c(c3)OCO4)c(=O)c3ccccc23)CC(C)(C)N1	Pf growth 96h 10µM, Pf growth 48h 8.3µM (no result: NS1 inh)
CC(C)C(C)NC(=O)CSc1nc2scc(-c3ccco3)c2c(=O)n1-c1ccccc1 (stereo unspecified)	Sm TGR block 25.1µM, Pf growth 48h 11.7µM (no result: Pf growth 96h)
N#Cc1cccc2cccc(S(=O)(=O)N3CCOCC3)c12	none (no result: NS1 inh)
c1ccc(C2CC(c3ccccc3)C(c3ccccc3)N2)cc1 (stereo unspecified)	Pf growth 96h 9.3µM
CCOC(=O)C1CCCN(C(=O)c2ccccc2NC(=O)C2=C(C)OCCS2)C1 (stereo unspecified)	Pf growth 96h 4.1µM, Pf growth 48h inconclusive
CCOC(=O)c1ccc(N=C2C(=S)N(c3ccc(C(=O)OCC)cc3)C(=N)N2/N=C/c2ccccc2)cc1	Pf growth 96h 10µM, Pf growth 48h inconclusive
O=C(NCCc1cnccn1)C1CCC(=O)N(Cc2ccc(Cl)cc2)C1 (stereo unspecified)	none
COc1ccc(C2C=C(c3ccccc3)Nc3nc(NC(C)=O)nn32)cc1 (stereo unspecified)	Sm TGR block 20µM! (no result: Pf growth 96h, AMA1 RON2 block)
COc1cccc(/C=N/NC(=O)c2ccc(-c3ccccc3)cc2)c1O	Pf growth 96h 7.4µM (no result: Pf growth 48h)
COc1ccc(NS(=O)(=O)c2cccc(C(=O)NCc3ccccc3CN3CCCC3)c2)cc1	Pf growth 96h 13.1µM, Pf growth 48h 13.1µM (no result: NS1 inh)
Cc1cnc(C(=O)OCC(=O)NC(=O)c2ccccc2)cn1	none (no result: NS1 inh)
COc1cccc(-c2ccc3c(c2)N(Cc2ccc(F)cc2)C(=O)C(C)S3)c1 (stereo unspecified)	none (no result: Pf growth 96h, Sm TGR block, NS1 inh, Pf growth 48h)
CC1CC(=O)c2c(cc3c(-c4c(O)cc(O)c5c(O)c6c(cc45)OC(C)CC6=O)c(O)cc(O)c3c2O)O1 (stereo unspecified)	NS1 inh inconclusive, Pf growth 48h 0.415µM, AMA1 RON2 block inconclusive
Cc1cn2c(=O)cc(COC(=O)c3cccc(NC(=O)COc4ccccc4Cl)c3)nc2s1	none (no result: Pf growth 96h, NS1 inh, Pf growth 48h, AMA1 RON2 block)
CCCc1nc2ccc(NC(=O)c3ccco3)cc2c(=O)n1Cc1ccccc1Cl	Pf growth 48h 2.3µM
COc1nc(Nc2ccc(O)cc2)nc(OC(C(F)(F)F)C(F)(F)F)n1	none (no result: Pf growth 96h)
O=C1C2CC=C(Cl)CC2C(=O)N1CN(Cc1ccco1)CN1C(=O)C2CC=C(Cl)CC2C1=O (stereo unspecified)	Sm TGR block 50µM
Cn1ncc(Br)c1NC(=O)c1ccco1	none
Cc1cc2c3c(c1)C(C)(c1ccccc1)CC(C)(C)N3C(=O)C21C(C#N)=C(N)OC2=C1C(=O)CC(C)(C)C2 (stereo unspecified)	Pf growth 96h 1.9µM (no result: Pf growth 48h)
CCn1cc2nc(SCC(=O)Nc3ccc(OC)cc3OC)n(Cc3ccc(Cl)cc3)c(=O)c2n1	none (no result: Pf growth 96h, NS1 inh, Pf growth 48h, AMA1 RON2 block)
Cc1ccc(-n2nnnc2SC(C)C(=O)Nc2ccc(Cl)cn2)cc1 (stereo unspecified)	Pf growth 96h 9.3µM, Pf growth 48h inconclusive
COc1ccccc1-c1c(NC(=O)c2ccco2)n(-c2ccccc2)nc(C)c1=O	none (no result: Pf growth 48h, AMA1 RON2 block)
CCCCN(C=O)c1c(CC)nc2c(OCC3CCCCC3)cccn12	none (no result: Pf growth 96h, Sm TGR block, NS1 inh, Pf growth 48h)
O=S(=O)(NCc1ccccc1)c1ccc(S(=O)(=O)N2CCCCC2)cc1	Pf growth 96h 5.2µM
CC(C)CN(CCNC(=O)c1cn(C)c2ccc(S(=O)(=O)N3CCOCC3)cc2c1=O)CC(C)C	none (no result: Pf growth 96h, NS1 inh, Pf growth 48h, AMA1 RON2 block)
CCN(CC)S(=O)(=O)c1cc(NC(=O)C(C)N2CCN(c3ccccn3)CC2)ccc1C (stereo unspecified)	Pf growth 96h 3.7µM, Pf growth 48h 11.7µM (no result: NS1 inh)
COc1ccc(-n2c(CC3C(=O)N(C)c4ccc(C)cc43)nc3ccccc3c2=O)cc1 (stereo unspecified)	none (no result: Pf growth 96h, NS1 inh, Pf growth 48h, AMA1 RON2 block)
Cc1nnc2sc(SCc3ccccc3)nn2c1=O	Pf growth 96h inconclusive, Pf growth 48h 10.4µM (no result: AMA1 RON2 block)
Cc1ccc(C(=O)NC(=S)N2CCCCCC2)cc1	Pf growth 96h inconclusive (no result: NS1 inh)
O=C(NCCNC1CCC(c2ccccc2)CC1)c1cccs1 (stereo unspecified)	none
CCCCn1c(/C=N/Nc2nc3ccccc3[nH]2)nc2ccccc21	Pf growth 96h inconclusive, Pf growth 48h 1.9µM
CC(=O)N1CCN(C(=O)COC(=O)/C=C/c2ccccc2[N+](=O)[O-])CC1	none (no result: Pf growth 96h, Sm TGR block, NS1 inh, Pf growth 48h)
COc1ccc(CNc2ccncc2)c(OC)c1OC	none (no result: Pf growth 96h, Sm TGR block, NS1 inh, Pf growth 48h)
O=C(CCC(=O)Nc1ccccc1Cl)NNC(=O)NC1CCCCC1	none
C/C(C=O)=C/c1ccccc1	none (no result: NS1 inh)
CC(C)(C)c1ccc(Oc2ccc(NC(=O)c3cccs3)cn2)cc1	Pf growth 96h 13µM, Pf growth 48h 2.6µM
CCOc1ccc(N2CC(C(=O)NC3CCCCCC3)CC2=O)cc1 (stereo unspecified)	Pf growth 96h inconclusive
Cc1ccc(C)c(S(=O)(=O)NCc2ccc3c(c2)OCO3)c1	none
COc1cccc(CNC(=O)CCC2CCCN(C(=O)c3ccccc3N(C)C)C2)c1 (stereo unspecified)	Pf growth 96h inconclusive, Sm TGR block 79.4µM, Pf growth 48h inconclusive
O=C(c1n[nH]c(=O)c2ccccc12)N1CCN(S(=O)(=O)c2ccccc2Cl)CC1	Pf growth 96h 5.86µM, Pf growth 48h inconclusive (no result: NS1 inh)
CC1CCCCN1Cc1c(O)ccc2c(=O)c(-c3nc4ccccc4s3)c(N)oc12 (stereo unspecified)	Pf growth 96h 1.04µM, Pf growth 48h 0.828µM
CCCNC(=O)NC(=O)CN1C(=O)NC(C)(c2ccc(C)cc2)C1=O (stereo unspecified)	Pf growth 96h 13.1µM
CN1CCN(Cc2cc(COCc3ccccc3)c3cccnc3c2O)CC1	Pf growth 96h 2.33µM, Sm TGR block 25.1µM, Pf growth 48h 2.08µM
Cn1c(=O)c2[nH]c(Nc3ccccc3)nc2n(C)c1=O	Pf growth 96h inconclusive
Cc1cc(C)cc(N2C(=O)c3nccnc3C2=O)c1	Pf growth 96h 11.7µM
COc1cc2c(cc1OC)C(C1C(=O)CCCC1=O)N(C(=O)CCl)CC2 (stereo unspecified)	none
COc1cc(C2c3[nH]c4ccccc4c3C[C@@H]3C(=O)N(Cc4ccco4)CC(=O)N23)cc(OC)c1OC (stereo partly specified)	Pf growth 96h 3.7µM, Pf growth 48h 2.3µM
Cc1ccccc1OCc1nc2ccccc2c(=O)n1/N=C/c1cn[nH]c1-c1ccc(Br)cc1	Pf growth 96h 5.2µM, NS1 inh inconclusive, Pf growth 48h inconclusive
